Inconclusive results are not listed. Activity calls are given as the source filed them. The call rests on the fitted dose curve; in most records, active means well fitted inhibition curve with a large enough effect; inconclusive means small, poorly fitted or top-dose-only effect; inactive means flat fitted curve, though single readings scatter. Where a SMILES comes first, the peptide text is derived from it. The star is where a group is joined. βNA = c1ccc2cc(N*)ccc2c1; Cbz = O=C(OCc1ccccc1)*

Drawing on PubChem BioAssay (NCATS), this text covers outcome for 33 compounds.

This test relates to HACAT. Put plainly: qHTS assay to identify novel small-molecules to repurpose for Merkel cell carcinoma treatment (AID 1296009). Further: nearly all actives have a fitted effect of over 60% in size. The following applies: MCC and control cell lines, CellTiter-Glo viability, 72 h; at 44.8 µM (top of the series) unless noted. The method in brief: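 Cell viability measured by CellTiter-Glo following 72 hr compound treatment at 37 degree celsius, with NPC and MIPE libraries tested in 8- and 11-point concentration series.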
For `COC(=O)C1=COC(O[C@@H]2O[C@H](CO)[C@@H](O)[C@H](O)[C@H]2O)/C(=C\COC(=O)/C=C/c2ccccc2)C1CC(=O)OCCc1ccc(O)cc1` (stereo partly drawn), the outcome was “inactive [at 17.4 µM]”. The result for `C=CC(C)(O)CC/C=C(\C)C1CC=C(C)C(=O)O1` (stereo not drawn) reads “inactive”. Turning to `COc1cc(/C=C/C(=O)OC[C@H]2O[C@@H](OC3CC(C)=C(C(=O)O)C(C)(C)C3)[C@H](O)[C@@H](O)[C@@H]2O)cc(OC)c1O` (stereo partly drawn), the outcome is “inactive [at 17.4 µM]”. For `CC1(C)C[C@H](O)C[C@@]2(C)[C@H]1[C@H](O)C=C1COC(=O)[C@@]12O`, the result was inactive. Take `O=C(O)Cc1cn([C@@H]2O[C@H](CO)[C@@H](O)[C@H](O)[C@H]2O[C@@H]2O[C@H](CO)[C@@H](O)[C@H](O)[C@H]2O)c2ccccc12`: the outcome was “inactive [at 17.4 µM]”. Regarding `C=C1CC[C@@]2(OC1)O[C@H]1CC3[C@@H]4CC=C5C[C@@H](O)C[C@@H](O[C@@H]6OC[C@H](O)[C@H](O)[C@H]6O[C@@H]6O[C@@H](C)[C@H](O)[C@@H](O)[C@H]6O)[C@]5(C)C4CC[C@]3(C)[C@H]1[C@@H]2C` (stereo partly drawn), the outcome was “inactive [at 17.4 µM]”. As for `CC(C)CC(NC(=O)OCc1ccccc1)C(=O)NC(CC(C)C)C(=O)NC(CCC(=O)O)C(=O)Nc1ccc2ccccc2c1` (stereo not drawn) (Cbz-Leu-Leu-Glu-βNA; configuration not given here), the outcome was inactive.

With `OC[C@@]1(O)CO[C@H](OC[C@H]2O[C@@H](OC(CCCCc3ccc(O)cc3)CCc3ccc(O)cc3)[C@H](O)[C@@H](O)[C@@H]2O)[C@@H]1O` (stereo partly drawn), the outcome is “inactive [at 17.4 µM]”. Turning to `Nc1ccc(-n2nc(C(F)(F)F)cc2C(F)(F)F)cc1`, the compound was called inactive.

Consider `C/C(=C\C(=O)C[C@@]12C(=O)O[C@]3(C)CC[C@H]1C[C@H]23)C(N)=O`, for which the result was inactive. `Nc1ncnc2c1C(=O)N(c1ccc(C3CCC(CC(=O)O)CC3)cc1)CCO2` (stereo not drawn): the outcome was inactive. In the case of `COC1OC(=O)C2=C1C1(C)CCCC(C)(C)C1CC2O` (stereo not drawn), the compound was classed as inactive.

`C=C(CC/C=C(\C)C(=O)O)C1(O)CC=C(C)CC1` (stereo not drawn): the outcome was inactive. For the compound `CC(C)Oc1ccc(-c2nc(-c3cccc4c3CCC4NCCC(=O)O)no2)cc1C#N` (stereo not drawn), the result was inactive.

On to `C=C1CC[C@@]2(OC1)O[C@H]1CC3[C@@H]4CC=C5C[C@H](O[C@H]6OC[C@@H](O)C(O)[C@@H]6O[C@@H]6O[C@@H](C)[C@H](O)[C@@H](O[C@@H]7O[C@H](CO)[C@@H](O)[C@H](O)[C@H]7O)[C@H]6O)C[C@@H](O)[C@]5(C)C4CC[C@]3(C)[C@H]1[C@@H]2C` (stereo partly drawn), for which the outcome is “inactive [at 9.27 µM]”. On to `CC(C)c1cc2c(c(O)c1O)[C@@]13CCCC(C)(C)C1[C@@H](O)[C@@H]2OC3=O` (stereo partly drawn), for which the compound was classed as inactive. For `COc1cccc(C)c1C(=O)O[C@@H]1C[C@H](O[C@H]2[C@H](O)C[C@H](O[C@@H]3CCC[C@H]4[C@H]3C=C[C@@H]3CCCC/C=C/[C@H]5C=C(C(=O)O)[C@@H](C)C[C@@]56OC(=O)C(=C6O)OC(=O)[C@@]34C)O[C@@H]2C)O[C@H](C)[C@H]1O`, the outcome was “inactive [at 9.27 µM]”.

Take `CC(=O)OC1C(CO)OC(O[C@H]2[C@H](OC(=O)[C@]34CCC(C)(C)C[C@H]3C3=CCC5[C@@]6(C)CC[C@H](O[C@@H]7O[C@H](C(=O)O)[C@@H](O)[C@H](O[C@@H]8OC[C@@H](O)[C@H](O)[C@H]8O)[C@H]7O[C@@H]7O[C@H](CO)[C@H](O)[C@H](O)[C@H]7O)[C@@](C)(C=O)C6CC[C@@]5(C)[C@]3(C)C[C@H]4O)O[C@H](C)[C@H](OC3OC(C)C(OC4OCC(O)C(O)C4O)C(O)C3O)[C@@H]2O)C(O)C1O` (stereo partly drawn): the outcome was “inactive [at 9.27 µM]”.

On to `CC(C)=CCC/C(C)=C/CO[C@@H]1O[C@H](CO[C@@H]2O[C@@H](CO)[C@H](O)[C@H]2O)[C@@H](O)[C@H](O)[C@H]1O`, for which the outcome was “inactive [at 17.4 µM]”. The result for `O=C(c1ccc(Cl)c([N+](=O)[O-])c1)N1CCN(c2ccccc2F)CC1` reads “inactive”; that for `COc1cc(O)c2c(c1Cl)CC(C)OC2=O` (stereo not drawn), “inactive”; that for `CCCCNc1nc(N)c2[nH]c(=O)n(Cc3ccc(OCCN(C)C)nc3)c2n1`, “inactive”.

In the case of `CC(O)C(=O)/C=C/C=C/C(=O)OC1C=C2COC(=O)C2(O)C2(C)CCCC(C)(C)C12` (stereo not drawn), the outcome is “inactive [at 17.4 µM]”. As for `CC1(C)CC[C@]2(C(=O)O)CC[C@]3(C)C(=CCC4[C@@]5(C)CC[C@H](O[C@@H]6O[C@H](C(=O)O)[C@@H](O)[C@H](O[C@@H]7O[C@H](CO)[C@H](O)[C@H](O)[C@H]7O)[C@H]6O[C@@H]6O[C@H](CO)[C@@H](O)[C@H](O)[C@H]6O)C(C)(C)C5CC[C@]43C)[C@@H]2C1` (stereo partly drawn), the outcome was “inactive [at 4.96 µM]”.

For the compound `CC(=O)OC(C)(C)/C=C/C(=O)[C@](C)(O)C1[C@H](O)C[C@@]2(C)[C@@H]3CC=C4[C@@H](C[C@H](O[C@@H]5O[C@H](CO)[C@@H](O)[C@H](O)[C@H]5O)C(=O)C4(C)C)[C@]3(C)C(=O)C[C@]12C` (stereo partly drawn), the outcome was “inactive [at 17.4 µM]”. The result for `CC1=CC(=O)CC(C)(C)[C@@]1(O)/C=C/C(C)O[C@@H]1O[C@H](CO)[C@@H](O)[C@H](O)[C@H]1O` (stereo partly drawn) reads “inactive [at 17.4 µM]”; that for `CC(C)C1NC(=O)C(CC2(O)c3ccccc3N3C(=O)C(Cc4ccccc4)NC32)NC1=O` (stereo not drawn), “inactive [at 17.4 µM]”.

Take `OC[C@@]1(O)CO[C@H](OC[C@H]2O[C@@H](OC(CCCCc3ccc(O)cc3)CCc3ccc(O)cc3)[C@H](O[C@H]3OC[C@](O)(CO)[C@H]3O)[C@@H](O)[C@@H]2O)[C@@H]1O` (stereo partly drawn): the outcome is “inactive [at 17.4 µM]”. The result for `COC(=O)c1c(CC=C(C)C)c(OC2OC(CO)C(O)C(O)C2O)c2ccccc2c1OC1OC(CO)C(O)C(O)C1O` (stereo not drawn) reads “inactive [at 17.4 µM]”; that for `C[C@]1(O)CC[C@@H]2C(C(=O)O)=CO[C@@H](O[C@@H]3O[C@H](COC(=O)/C=C/c4ccc(O)c(O)c4)[C@@H](O)[C@H](O)[C@H]3O)[C@@H]21`, “inactive [at 17.4 µM]”; that for `CC(C)(O)C1CC=C(C(=O)OC[C@H]2O[C@@H](Oc3cc(C(=O)O)cc(O)c3O)[C@H](O)[C@@H](O)[C@@H]2O)CC1` (stereo partly drawn), “inactive [at 17.4 µM]”. Turning to `COc1cc2c(cc1O)CC(O)(CO)C(CO)C2c1ccc(OC2OC(CO)C(O)C(O)C2O)c(OC)c1` (stereo not drawn), the outcome was “inactive [at 17.4 µM]”. The result for `O=C(O)CC/C=C\C[C@H]1CO[C@@H](c2ccccc2Cl)O[C@H]1c1ccccc1O` reads “inactive”.
